The target of this experiment is Lysosomal acid glucosylceramidase (Homo sapiens) (UniProt P04062). The experiment in a line: Glucocerebrosidase-p2 (AID 348). The conditions noted are these: purified GBA, blue fluorogenic substrate, 40 min. Summed up: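 Normal human glucocerebrosidase (0.2 nM) with blue fluorogenic substrate (80 uM final) in citrate/phosphate pH 5.9 with 10mM sodium taurocholate, 0.01% tween-20; 40 min RT, NaOH/glycine stop; fluorescence Ex 365/Em 440; AC50 from a titration from 0.6 nM upwards.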
Sequence of Lysosomal acid glucosylceramidase (Homo sapiens) (P04062 whole entry, looked up): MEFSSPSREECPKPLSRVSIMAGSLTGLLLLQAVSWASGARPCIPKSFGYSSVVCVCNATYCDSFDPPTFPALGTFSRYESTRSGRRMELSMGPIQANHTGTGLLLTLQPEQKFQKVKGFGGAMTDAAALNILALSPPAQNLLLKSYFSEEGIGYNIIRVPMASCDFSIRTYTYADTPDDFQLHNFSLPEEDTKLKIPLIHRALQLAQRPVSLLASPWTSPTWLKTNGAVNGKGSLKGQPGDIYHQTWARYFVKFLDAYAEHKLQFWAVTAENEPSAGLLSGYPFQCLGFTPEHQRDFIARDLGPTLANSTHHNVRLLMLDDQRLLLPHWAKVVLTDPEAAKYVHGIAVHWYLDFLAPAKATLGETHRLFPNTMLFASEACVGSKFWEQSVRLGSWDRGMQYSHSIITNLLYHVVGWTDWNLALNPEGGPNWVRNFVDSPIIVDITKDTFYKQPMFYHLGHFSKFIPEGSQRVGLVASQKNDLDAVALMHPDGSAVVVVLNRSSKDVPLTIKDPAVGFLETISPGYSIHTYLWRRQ

Molecules are shown by their SMILES. Unmarked numbers belong to inactive results. Rule as the data show it: active = potency below about 10 µM; inactive = the rest.

From PubChem BioAssay (NCATS) come the findings set out here.
Potency is read from the fitted curve at half-maximal effect.

On to `CN1CCN(CCCN2c3ccccc3Sc3ccc(C(F)(F)F)cc32)CC1`, for which the Potency is more than 11.4 µM.
